# Reference: PubChem BioAssay (NCI)
# This is part of a sample that, as a whole, favours compounds with a hit. Of some 79,000 tested, about 15% had one in any assay. Active and inactive are the calls of the source. Cut-off read from the data, not from the text of the source: active = growth inhibition above about 70%; inactive = the rest.
# Experiment: NCI Yeast Anticancer Drug Screen. Data for the rad50 strain (AID 155);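 note: 0% = growth of vehicle-only cultures of the same strain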
# Conditions: S. cerevisiae rad50 strain growth inhibition; at 5.0 µM (retest, dose inferred, filed as 0.5); hits give high values
# In short: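 Compounds were tested on a yeast strain with an engineered DNA damage repair alteration; the reported value is growth inhibition normalised to vehicle treatment.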
row,SMILES,growth inhibition
1,CC(/C=N/NS(=O)(=O)c1ccc(C)cc1)=C(c1ccccc1)c1ccccc1,18% (inactive)
2,CCOC(=O)Cc1cc(=O)oc2c(CN3CCN(c4ccc(C)cc4)CC3)c(O)ccc12,3% (inactive)
3,Clc1ccc(/C=N\Nc2c3ccccc3nc3ccccc23)cc1Cl,-5% (inactive)
4,CNC(=O)c1cc(NC(=O)c2ccc(C(=O)Nc3cc(C(=O)NC)cc(C4=NCCN4)c3)cc2)cc(C2=NCCN2)c1,3% (inactive)
5,O=P1(O)c2ccccc2CS(=O)(=O)Cc2ccccc21,34% (inactive)
6,CC1=C(C(=O)NCc2ccccc2)C(c2ccccc2[N+](=O)[O-])C(C(=O)NCc2ccccc2)=C(C)N1,16% (inactive)
7,Oc1ccc(C2CCCCC2)cc1,1% (inactive)
8,CCN(CC)CCOc1cccc2c1C(=O)c1c(O)cccc1C2=O,12% (inactive)
9,CCN(CC)C1Oc2cc3c(cc2C(c2ccc(OC)cc2)C1C)OCO3 (stereo unspecified),2% (inactive)
10,COc1ccc(C2C3CCCC(C(c4ccc(OC)cc4)N2C)C32NC(=O)NC2=O)cc1 (stereo unspecified),63% (inactive)
11,Clc1ccc(SSc2ccc(Cl)cn2)nc1,5% (inactive)
12,CN=c1sc2c(n1C)C(=O)c1ccccc1C2=O,26% (inactive)
13,O=C(Nc1cccc(Cl)c1)OCCOC(=O)Nc1cccc(Cl)c1,30% (inactive)
14,O=[N+]([O-])c1ccc2c(c1)Cc1cc(Cl)ccc1-2,7% (inactive)
15,Cc1c(-c2ccccc2)ccnc1/C=N/NC(=S)NCCc1ccccc1,49% (inactive)
16,O=C(O)CCC(=O)NCCNC(=O)CC(=O)O,-152% (inactive)
